Compound activity (PubChem)
The list is not random: actives were taken first. Their share in the collection is about 2.8%.
Bim-Mcl-1 – human Bim-Mcl-1 interaction inhibition; Q07820; Bead-based flow cytometry, Bim peptide-Mcl-1 binding; inhibition, % at 10 µM; 0.1% of 190,000 active; in the data active means inhibition above about 40%
Target sequence (Q07820 whole entry, looked up): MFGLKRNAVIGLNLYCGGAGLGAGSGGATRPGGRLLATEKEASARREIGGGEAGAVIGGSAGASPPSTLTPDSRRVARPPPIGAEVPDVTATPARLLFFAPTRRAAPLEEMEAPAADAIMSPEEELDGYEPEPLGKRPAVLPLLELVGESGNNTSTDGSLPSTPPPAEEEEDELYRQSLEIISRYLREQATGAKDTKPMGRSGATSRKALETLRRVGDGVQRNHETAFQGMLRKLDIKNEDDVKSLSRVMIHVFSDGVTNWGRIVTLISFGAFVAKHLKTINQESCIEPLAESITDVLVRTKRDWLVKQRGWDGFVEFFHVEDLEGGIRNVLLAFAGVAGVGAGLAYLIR
Mcl1-Bid inh – Mcl-1/Bid interaction inhibition; TR-FRET Mcl-1/Bid-Dy647 peptide binding, 1536-well; Q07820; inhibition, % at 21.7 µM; 0.97% of 220,000 active;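 active means compounds that cut the binding signal by more than half at the single screening dose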;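 further: His-tagged Mcl-1 with europium anti-His antibody binding Bid BH3 peptide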
zVAD death inh – blocks zVAD induced death of L929 cells; L929 zVAD necroptosis rescue, ATP luminescence, 24 h; with zVAD 60 µM; viability rescue, % at 10 µM; 0.38% of 220,000 active; AID 1377;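 active means activation, scaled between plate controls, above about 75%, limit read from the data; inactive means activation under that limit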
TNF death inh – blocks TNF-alpha induced death of Jurkat FADD-/- cells. Jurkat FADD-/- TNF necroptosis rescue, ATP luminescence, 24 h; 0 = TNF only, 100 = no-TNF cells. activation (protection from cell death), % at 10 µM. 0.068% of 220,000 active;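 active means activation, meaning protection from cell death, of at least 50% relative to plate controls; inactive means activation below 50%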;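 further: necroptosis triggered by 40 ng/mL TNF-alpha added together with compound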
Mcl1 Noxa PPI – disrupts binding of human Mcl-1 to Noxa peptide; Q07820; TR-FRET Mcl-1/Noxa peptide binding, 2 h; inhibition, % at 21.7 µM; 1.5% of 220,000 active;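 active means compounds that cut the protein-peptide binding signal by more than 50% relative to plate controls in a single-dose test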;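 further: His-tagged Mcl-1 with rhodamine Noxa BH3 peptide and terbium anti-His antibody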
Calpain2 inh – inhibitors of pig calpain II; purified calpain II, fluorogenic peptide substrate, 30 min; inhibition, % at 16 µM; 0.37% of 220,000 active; AID 1236;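 active means inhibition above about 50%, limit read from the data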
Of the large screens only hits and unclear results are named; the others gave an inactive call.

C=CCSc1nc2c(c(=O)[nH]c(=O)n2C)n1C/C=C(/C)Cl	Mcl1 Noxa PPI 57.5
O=C(Nc1nccs1)c1cccc(NC(=O)C2CC2)c1	none
COc1ccc(CCNC(=O)CN(c2ccc(OC)c(OC)c2)S(C)(=O)=O)cc1	Mcl1 Noxa PPI 75
O=C(CCCN1C(=O)/C(=C\c2cccs2)SC1=S)NNC(=O)c1ccncc1	none
Cn1cnnc1SCC(=O)Nc1nc(-c2ccccc2)cs1	Mcl1 Noxa PPI 56
CN(C)c1ccc(/C=C2\C(=N)N3C(=NC2=O)Sc2cc(S(C)(=O)=O)ccc23)cc1	Mcl1-Bid inh 64, Mcl1 Noxa PPI 60 (no result: Bim-Mcl-1)
O=S(=O)(Cc1cc(Cl)nc(-c2ccccc2)n1)c1ccccc1	none
Nc1c(S(=O)(=O)c2ccccc2)c2nc3ccccc3nc2n1/N=C/c1ccco1	Mcl1 Noxa PPI 72.7
CC(C)(C)c1ccccc1NC(=O)c1c(O)c2cccc3c2n(c1=O)CC3	none
CNC(=O)c1c(NC(=O)c2cc(-c3cc(C)c(C)cc3O)n[nH]2)sc2c1CCCC2	Mcl1 Noxa PPI 60.2 (no result: Bim-Mcl-1)
COc1ccc(C)cc1S(=O)(=O)N(C)CC(=O)N1CCN(c2ccccc2)CC1	none
COc1ccc(-c2cc3ccccc3oc2=O)cc1NC(=O)c1ccc([N+](=O)[O-])o1	Mcl1-Bid inh 65
O=C(c1sc2cc([N+](=O)[O-])ccc2c1Cl)N1CCOCC1	none
Cc1ccc(C)c(NC(=S)N/N=C/C(C)c2ccccc2)c1 (centres undefined)	none
CC(C)C(=O)N1CCN(c2ccccc2NC(=O)c2cc([N+](=O)[O-])ccc2N2CCOCC2)CC1	none
CC(=O)NCCNc1ccc([N+](=O)[O-])cn1	none
COC(=O)C(=O)/C=C(\O)c1ccc(C)cc1	Mcl1 Noxa PPI 57
Cc1ccc(C(=O)Oc2ccccc2N2C(=O)C3CCCCC3C2=O)cc1 (centres undefined)	none
CC(C)CNC(=O)c1cccc(NC(=O)c2ccc(Cl)c([N+](=O)[O-])c2)c1	Bim-Mcl-1 45
Cc1ccnc(N2CCN(c3cc(C)c(C#N)c4nc5ccccc5n34)CC2)c1	none (no result: Bim-Mcl-1, Mcl1-Bid inh, Mcl1 Noxa PPI, Calpain2 inh)
COc1cccc(-n2c(C)cc(/C=C3/C(=N)N4C(=NC3=O)SN=C4S(C)(=O)=O)c2C)c1	none
COc1ccc(C2CC(c3ccc(OC)cc3)n3nc(N)nc3N2)cc1 (centres undefined)	none (no result: Bim-Mcl-1, Mcl1-Bid inh, Mcl1 Noxa PPI, Calpain2 inh)
COc1ccc(/C=N/NC(=O)c2cc(O)c(O)c(O)c2)cc1Cn1cc([N+](=O)[O-])cn1	Mcl1 Noxa PPI 92.5
N#Cc1cc(C#N)c(N2CCN(c3ccccn3)CC2)nc1N	none
COCCn1c(SCc2ccccc2F)nc2ccccc2c1=O	Calpain2 inh 51.0
COc1ccc(-c2csc(Nc3ccccc3)n2)cc1	Mcl1 Noxa PPI 83
CC(NC(=O)Cn1cnc2c1c(=O)n(C)c(=O)n2C)c1ccccc1 (centres undefined)	Mcl1-Bid inh 94.2
Cc1nn(C(C)C(=O)NCc2cccs2)c(C)c1[N+](=O)[O-] (centres undefined)	none
CC[n+]1ccc(/C=C2\Sc3ccccc3N2CCCS(=O)(=O)[O-])c2ccccc21	none
Nc1cc2c(cc1[N+](=O)[O-])OCO2	Mcl1 Noxa PPI 79
COc1cnn(-c2ccc(C)cc2)c(=O)c1SCc1ccccc1	none
COc1cc(OC)cc(-c2cc3nc(C)c(CCC(=O)NC(C)CCc4ccco4)c(C)n3n2)c1 (centres undefined)	none (no result: Mcl1-Bid inh, Mcl1 Noxa PPI, Calpain2 inh)
CCCCNC(=O)c1c(N)n(/N=C/c2ccccn2)c2nc3ccccc3nc12	none
CCN(CC)c1ccc(NC(=O)Nc2ccc(C(C)=O)cc2)cc1	Mcl1 Noxa PPI 97
Cc1nc(N2N=C(c3ccc(Cl)cc3)CC2c2ccco2)sc1C(=O)N(C)C (centres undefined)	none
O=C(NCc1ccc2c(c1)OCO2)c1nnc(Cc2ccc(Cl)cc2)o1	none (no result: zVAD death inh)
C=CCNCCCOc1ccc(C(C)(C)c2ccccc2)cc1	Mcl1-Bid inh 52.4
O=S(=O)(NCc1ccccc1)c1cccc(S(=O)(=O)N2CCOCC2)c1	Mcl1-Bid inh 81
CCOc1cccc(CNc2ccc(O)cc2)c1OCc1ccc(Cl)cc1Cl	Calpain2 inh 68
CCOC(=O)Cn1nc(C)c(NC(=O)c2ccc([N+](=O)[O-])c(C)c2)c1C	none
CC1=NN(c2ccccc2)C(=O)/C1=C\C=C\c1ccccc1	none (no result: Bim-Mcl-1)
COc1ccccc1OCc1ccc(C(=O)Nc2ccncc2)o1	none
Cc1cc(O)c2c(c1)C(=O)c1cccc(O)c1C2=O	none
O=C1N/C(=N\N=C\c2cccs2)SC1Cc1cccc(Cl)c1Cl (centres undefined)	none
COc1ccc(C(=O)N2CCN(C3CCN(Cc4ccccc4)CC3)CC2)cc1OC	Mcl1-Bid inh 58
Cc1ccc(C(C)C)c(OCc2ccc(C(=O)N/N=C/c3ccc(O)cc3O)cc2)c1	Mcl1-Bid inh 51.6, Mcl1 Noxa PPI 86.3
Brc1ccc(C2=Nc3cccc4cccc(c34)N2)o1	Mcl1 Noxa PPI 55
Nc1nnc(CC(=O)N/N=C/c2cc([N+](=O)[O-])cc(Br)c2O)s1	Mcl1 Noxa PPI 56
CCCn1nnc(NC(=O)COc2ccc(C3CCCCC3)cc2)n1	none
CC1CN(Cc2c(O)ccc3c2oc(=O)c2ccccc23)CC(C)O1 (centres undefined)	Calpain2 inh 80 (no result: Bim-Mcl-1)
CC(=O)Nc1ccc(S(=O)(=O)NC2(C(F)(F)F)C(=O)Nc3c2c(=O)[nH]c(=O)n3Cc2ccco2)cc1 (centres undefined)	Mcl1 Noxa PPI 56.4
CCn1c(-c2cc(Cl)ccc2OC)n[nH]c1=S	Mcl1 Noxa PPI 59.3
O=C(O)/C=C\C(=O)Nc1ccc(Oc2ccccc2)cc1	none
C/C=C(\C)CN1CCN(c2ccccc2F)CC1	Mcl1-Bid inh 53.4
Cn1c(=O)[nH]c(=O)c2[nH]c(N(Cc3ccccc3)Cc3ccccc3)nc21	Calpain2 inh 65
C=CCc1cccc2cc(C(=O)NNC(=O)CC#N)c(=O)oc12	none (no result: Bim-Mcl-1)
CC(C)(C)NC(=O)Cn1nnc(-c2ccc(S(C)(=O)=O)cc2)n1	none
Cc1nc(N)sc1-c1csc(Nc2ncccn2)n1	Mcl1-Bid inh 91.4, Mcl1 Noxa PPI 87.2
O=C1COc2ccc(C(=O)COc3ccc([N+](=O)[O-])cc3)cc2N1	none (no result: Bim-Mcl-1)
CCOC(=O)CCNCc1ccc(OC)c(OC)c1	Mcl1 Noxa PPI 53.7 (no result: Bim-Mcl-1)
CC(C)n1c(O)c(/C=C2\C=NN=C2c2ccccc2)sc1=S	Mcl1 Noxa PPI 66.5 (no result: Bim-Mcl-1)
COc1ccc(Nc2cc(C)c3c(O)cccc3n2)cc1	Mcl1 Noxa PPI 77 (no result: Bim-Mcl-1)
CCS(=O)(=O)c1ccc(S(=O)(=O)CC)s1	Mcl1-Bid inh 70, Calpain2 inh 52
c1ccc(-c2nc(NCc3cccnc3)c3oc4ccccc4c3n2)cc1	Mcl1-Bid inh 63
COc1ccc2nc(NC(=O)C3CCCN(S(=O)(=O)c4cccc5nonc45)C3)sc2c1 (centres undefined)	none
NC(=O)c1cccn1-c1ncc(C(F)(F)F)cc1Cl	Mcl1-Bid inh 83.3
